Sampled rows, rich in hits. Any-hit rate of the full collection: about 5%.
USP10 inh: blocks human USP10 ubiquitin-rhodamine cleavage. Q14694. AID 1645856. 1.1% of 47,000 active. purified USP10, Ub-rhodamine fluorescence, 60 min. inhibition, % at 20 µM
UCHL1 block: blocks human UCHL1 ubiquitin-rhodamine cleavage; inhibition, % at 20 µM; P09936; 0.2% of 47,000 active; purified UCHL1, Ub-rhodamine cleavage fluorescence; AID 1645859
Target sequence (P09936 whole entry, looked up): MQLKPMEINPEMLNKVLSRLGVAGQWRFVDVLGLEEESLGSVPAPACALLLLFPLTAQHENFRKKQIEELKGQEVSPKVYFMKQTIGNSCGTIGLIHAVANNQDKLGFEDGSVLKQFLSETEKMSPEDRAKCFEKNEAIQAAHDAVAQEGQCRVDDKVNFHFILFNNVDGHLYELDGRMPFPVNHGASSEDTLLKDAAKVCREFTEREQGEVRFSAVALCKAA
USP7 inh: blocks human USP7 ubiquitin-rhodamine cleavage | AID 1645854 | 0.3% of 47,000 active | Q93009 | purified USP7, Ub-rhodamine cleavage fluorescence | inhibition, % at 20 µM
USP8 inh: blocks human USP8 ubiquitin-rhodamine cleavage; P40818; purified USP8, Ub-rhodamine cleavage fluorescence, 30 min; inhibition, % at 20 µM; 4.2% of 47,000 active
Hits are given with their value; 0 = inactive; - = no result shown. No stated cut-off is given here; in the data, active means inhibition above about 30%; inactive means the rest.

SMILES	USP10 inh	UCHL1 block	USP7 inh	USP8 inh
Cc1ccc(CNC(=O)Cn2cc(S(=O)(=O)Cc3ccccc3)c3ccccc32)cc1	0	0	0	38
O=C(O)c1cccnc1N1CCCC1c1ccccc1 (stereo unspecified)	0	0	0	47
COc1cc2c(cc1OC)-c1cc(Nc3ccc(Br)cc3)nc(=O)n1CC2	43	0	0	0
Cc1ccc(NC(=O)c2cc(-c3ccccc3)c(N3CCOCC3)s2)cc1	0	0	0	0
CC1=C[C@H]2N(c3ccc(C)cc31)[C@H](C(=O)C(C)(C)C)[C@@H](C(=O)c1ccccc1)[C@]21C(=O)Nc2ccccc21	0	0	0	80
COC(=O)c1ccc(C2c3[nH]c4ccccc4c3C[C@@H]3C(=O)N(c4ccc5c(c4)OCCO5)C(=O)N23)cc1 (stereo partly specified)	48	0	0	0
COC(=O)CCC(c1ncc(C(F)(F)F)cc1Cl)S(=O)(=O)c1ccccc1 (stereo unspecified)	0	0	0	31.3
COCCN1C(=O)CO[C@H]2CN(C(=O)c3ccccc3)C[C@H]21	0	0	0	0
Cc1ccc(-c2nc3nc(C)cc(N4CCC(C)CC4)n3n2)cc1	0	0	-	0
Cc1nc(N2CCC(C)CC2)ncc1-c1cc(=O)[nH]c(N2c3ccccc3CC2C)n1 (stereo unspecified)	0	0	0	44.2
O=C(Nc1ccc2c(c1)OCO2)C1CC(=O)N(CCc2ccccc2)C1 (stereo unspecified)	0	0	0	56
CC(C)NC(=O)[C@H](Cc1ccccc1)NC(=O)N1CCn2c1nc1ccccc12	0	0	0	0
Cc1sc2nc(C)n(C3CCN(C(=O)C(C)C)CC3)c(=O)c2c1C	0	0	0	0
COc1ccc(CCNc2nc(-c3cccc(OC)c3OC)no2)cc1OC	0	0	0	0
Cc1nn(-c2ccccc2)c2[nH]c(=O)c(CNC(C)c3cccs3)cc12 (stereo unspecified)	0	0	0	30
CC(C)N(Cc1cc(=O)[nH]c2ccccc12)C(=O)c1ccc(F)c(Cl)c1	0	0	0	0
CNc1nc2c(c(=O)n1Cc1ccccc1)CN(S(C)(=O)=O)CC2	0	0	0	0
CC(=O)c1ccccc1NC(=O)COc1ncnc2scc(-c3ccc(F)cc3)c12	0	0	0	0
COC(=O)c1cc2c(ccn2-c2ccc(F)cc2)n1C	0	0	0	36
CNC(=O)C1Cn2ccnc2C2(CCN(C(=O)NCCc3ccc(OC)cc3)CC2)O1 (stereo unspecified)	0	0	0	0
COc1ccc(C(=O)Nc2cccc(N3CCCCC3=O)c2)cc1	0	0	0	0
CCOC(=O)C1CCN(C(=O)CCC(=O)Nc2ccc3nc(N4CCN(CC)CC4)cc(C)c3c2)CC1	0	0	0	0
CN(C1CCCCC1)S(=O)(=O)N1CCCC(C(=O)NCc2ccc(Cl)cc2)C1 (stereo unspecified)	0	0	0	0
Oc1cc(OCc2cccc(C(F)(F)F)c2)ccc1-c1ccn[nH]1	0	0	0	75
CCOC(=O)c1cnc2c(C)c(Cl)ccc2c1Nc1ccc2c(c1)OCCO2	0	0	0	0
SMILES	USP10 inh	UCHL1 block	USP7 inh	USP8 inh
Cc1ccc2[nH]c(=O)c(CN(CC3COCCO3)S(=O)(=O)c3ccc(F)cc3)cc2c1 (stereo unspecified)	0	0	0	35
COc1ccc(NC(=O)C(C)n2nc(-c3ccccc3)c3cc(Cl)ccc32)cc1 (stereo unspecified)	0	0	0	0
Cc1nc2c(-c3ccc(Cl)cc3)c[nH]n2c(=O)c1Cc1ccccc1	65	0	0	0
COc1cc(NC(=O)Cn2c(=O)n(-c3ccc(CC(=O)NC4CCCC4)cc3)c(=O)c3ccccc32)cc(OC)c1	0	0	0	63
Cc1noc(C)c1COC(=O)c1ccc(Cl)c(S(=O)(=O)N(Cc2ccccc2)c2ccccc2)c1	0	0	0	0
CC(=O)Nc1ccc(-n2cnc(C(=O)NCc3ccc(F)cc3)c2)nc1	0	0	0	0
O=C(O)c1ccc(OC(=O)C(c2ccccc2)c2ccccc2)cc1	0	0	0	0
O=C(Cc1ccc(F)cc1)N1CCC2(CC1)NCCc1[nH]cnc12	0	0	0	39
Cc1ccc(-c2cc(C(=O)Nc3ccc4c(c3)OCCO4)c3ccccc3n2)o1	0	0	0	0
COc1ccccc1C(=O)NCc1nnc(SCC(=O)Nc2cccc(C)c2C)n1C	0	0	0	0
Cc1cc(N2CCN(c3ncccn3)CC2)nc2ccc(NC(=O)c3ccncc3)cc12	0	0	0	0
O=C1/C(=C/c2ccccc2)CC/C1=C\c1ccccc1	0	0	0	44
Cc1ccc(S(=O)(=O)N(Cc2cc3ccc(C)cc3[nH]c2=O)CC2CCCO2)cc1 (stereo unspecified)	0	0	0	0
Cc1ccc(-c2ncc(NC(=O)COc3cccc(C)c3)cn2)cc1	0	0	0	30
Cc1ccc(S(=O)(=O)CCC(=O)OCC(=O)c2cc(C)n(-c3ccc4c(c3)OCO4)c2C)cc1	0	0	0	58
COc1cccc(CNC(=O)Cn2cnc3c(c(C)c(C)n3-c3ccccc3)c2=O)c1	0	0	0	0
Cc1ccc(C(=O)Cn2c(=O)n(C(C)C)c3nc(-c4ccco4)nc(C(N)=O)c32)c(C)c1	0	0	0	40
Cc1nc(C2CN(Cc3nc4ccccc4n3C)CCO2)cc(=O)[nH]1 (stereo unspecified)	0	0	0	31
O=C(Nc1cccc(-c2noc(C3CCC3)n2)c1)C1CC(=O)N(c2ccccc2)C1 (stereo unspecified)	0	0	0	42
O=C(COC(=O)C1(c2ccccc2F)CCCC1)Nc1ccc2c(c1)OCO2	0	0	0	44
O=C(Cn1cnc(-c2ccccc2)cc1=O)Nc1ccc(Oc2ccccc2)cc1	0	0	0	45.9
O=C(NCc1ccccc1)C(Cc1ccccc1)NS(=O)(=O)c1ccc2c(c1)OCCO2 (stereo unspecified)	0	0	0	31
Cc1sc(NC(=O)CN2CCc3ccccc3C2)nc1-c1ccc2c(c1)CCN2C(=O)C(C)C	0	0	0	47.4
O=C(COc1ccc2c(c1)OCO2)Nc1ccc2c(c1)CCC2	0	0	0	31
Cc1ccc(S(=O)(=O)Nc2ccccc2C(=O)Nc2nc3ccc(Br)cc3s2)cc1	93	53	89	95
SMILES	USP10 inh	UCHL1 block	USP7 inh	USP8 inh
Cn1nc(-c2ccccc2F)c2cc(C(=O)NCCc3ccc(S(N)(=O)=O)cc3)sc21	0	0	0	33
Cc1cc(C)c(NC(=O)Cn2c(=O)n(Cc3ccccc3)c(=O)c3nn(C)cc32)c(C)c1	0	0	0	41
Cc1n[nH]c(C)c1CC(=O)NCc1nnc(-c2nccc3ccccc23)o1	0	0	0	33.3
CSc1nc2ncn(CC(=O)Nc3cc(C)cc(C)c3)c(=O)c2s1	0	0	0	0
Cc1cccc(CSc2nc(-c3ccco3)nc3c2c(=O)n(C)c(=O)n3C)c1	0	0	0	0
Cc1c(C(=O)OCC(=O)Nc2ccc3c(c2)OCO3)oc2ccc(Br)cc12	34.8	0	0	0
O=C(Nc1ccc(F)cc1F)c1noc2c1CCc1sccc1-2	0	0	0	0

Compound activity from PubChem BioAssay.
